Data on 48 compounds can be found in ChEMBL document CHEMBL3988442, “University of Dundee, Small-Polar-MMV Screening Library” (2021).

Among all 48,000 compounds or so, about 13,000 (27%) showed an effect of 50% or more. The list shows a part of the results.

In this experiment the test system is Wolbachia pipientis. Nature of the experiment: Anti-Wolbachia Cell-Based Screen. The note with it: 5 µM. Also noted: scale not given: in the data most compounds retested in dose-response had high values. It is filed as functional.
In the case of `Cc1noc(C2CN(CC(=O)NCC3CCCO3)C2)n1` (stereo not drawn), the “Percent Effect” value is 9.756%.

With `COC(=O)CCNC(=O)c1ccc(NC(=O)N(C)CC(C)C)cc1`, the “Percent Effect” value is reported as 21.34%.

Turning to `Cc1noc(C)c1CN1CCOCC12CCN(c1ncccn1)CC2.O=C(O)C(F)(F)F`, the “Percent Effect” value was found to be 113.5%.

Take `Cc1ccc(-c2cc(N)c(=O)n(C(C)C(N)=O)n2)o1` (stereo not drawn): the “Percent Effect” value is listed as 92.46%.

For `CCc1ncc(C(=O)N(C)CC2Cc3ccccc3O2)cn1` (stereo not drawn), the “Percent Effect” value is listed as -1.94%.

In the case of `CC(NC(=O)Cn1ccnc1)c1ccc(OCC2CC2)c(F)c1` (stereo not drawn), the “Percent Effect” value is 47.59%.

On to `Cl.NCC1CCCCN1C(=O)Cc1cccc(Br)c1` (stereo not drawn), for which the “Percent Effect” value is reported as -8.019%.

With `CC(=O)N1CCCN(C(=O)c2oc(Br)cc2C)CC1`, the “Percent Effect” value was -21.77%.

Regarding `O=C(N1CCOCC1)N1C[C@@H]2OCCN(C(=O)c3ccco3)[C@@H]2C1`, the “Percent Effect” value is on record as -0.4256%.

As to `CCCc1nc(C)cc(NC(C)Cc2cnccn2)n1` (stereo not drawn), the “Percent Effect” value was 10.99%.

`O=c1[nH]c2ccccc2cc1CNCCCN1CCOCC1`: the “Percent Effect” value is 102.3%.

Regarding `CCOc1ccc(NC(=O)c2cc(C)c(C)o2)cc1CO`, the “Percent Effect” value is -26.64%.

In the case of `Cn1ccnc1CN1CCCN(C(=O)c2ccc3cc[nH]c3c2)CC1`, the “Percent Effect” value is 138.1%.

In the case of `O=C(C1CCOc2ccccc21)N1CCOc2cccc(F)c21` (stereo not drawn), the “Percent Effect” value was determined as 6.908%.

As for `Cc1nn(-c2ccccc2)c(C)c1-c1ccnc(N2CCC(O)CC2)n1`, the “Percent Effect” value is -6.995%.

With `O=C(OC1CCC1)c1ncccc1OCC(F)(F)F`, the “Percent Effect” value was -10.44%.

In the case of `COCC(O)CN1CCC(NC(=O)c2ccccc2Cl)CC1` (stereo not drawn), the “Percent Effect” value is given as -8.699%.

Turning to `Fc1ccc(CN2CCOC[C@H](Oc3cccnc3)C2)cc1`, the “Percent Effect” value stood at 4.64%.

Take `O=C(c1ccncc1)N1CCCn2nnc(Cn3cccn3)c2C1`: the “Percent Effect” value is 4.632%.

Take `Cc1cccc(C(=O)N2CCc3c(COCC4CC4)cncc3C2)n1`: the “Percent Effect” value came to -8.984%.

In the case of `O=C1CN(C(=O)c2nnn(-c3ccc(C(F)(F)F)cc3)n2)CCN1`, the “Percent Effect” value was 7.084%.

As to `CCn1cc(CNCc2ccc(C(=O)OC)cc2)c(C)n1`, the “Percent Effect” value turned out to be 153.8%.

On to `Cc1cc(-c2cnc(N3CCSCC3)nc2-c2ccc(C)s2)on1`, for which the “Percent Effect” value is reported as 126.2%.

`Cc1ccc(N2CCO[C@H]3CN(C(=O)c4cccc(C)n4)C[C@H]32)nn1`: the “Percent Effect” value was determined as 104.4%.

As to `Cc1cc(C(=O)N2C[C@H]3CC[C@@H]2CN(Cc2ccccn2)C3)nc(N)n1`, the “Percent Effect” value is given as 2.343%.

As to `Cc1cc(CN2C[C@H]3CC[C@@H]2CN(Cc2c(C)noc2C)C3)ccc1F`, the “Percent Effect” value came to -0.5585%.

On to `CN(C)S(=O)(=O)N1C[C@@H]2CC[C@H](C1)N(Cc1ccc(F)c(F)c1)C2`, for which the “Percent Effect” value was -2.464%.

Take `O=C1CC[C@H]2[C@H](CCN2C(=O)C2CCCO2)N1CCN1CCCC1` (stereo partly drawn): the “Percent Effect” value was found to be 13.58%.

As for `CN(C)CCN1CC2(CCC1=O)CCN(C(=O)c1ccn(C)n1)CC2`, the “Percent Effect” value is given as 6.742%.

For the compound `CN(Cc1ccc([S+](C)[O-])cc1)c1cncc(Br)c1` (stereo not drawn), the “Percent Effect” value was 105.7%.

As to `O=C(c1sccc1Br)N1CCOCC1`, the “Percent Effect” value is listed as 7.49%.

In the case of `CC(C)c1nc2n(n1)CC(NCc1nc(-c3cccnc3)no1)CC2` (stereo not drawn), the “Percent Effect” value is reported as -4.778%.

Turning to `CCS(=O)(=O)N(C)C1CCN(C(=O)c2ccc(C)c(C)c2)CC1`, the “Percent Effect” value is reported as -2.68%.

For `Cc1nccc(N(C)Cc2ncc(-c3ccccc3C(=O)O)s2)n1`, the “Percent Effect” value is reported as 127.4%.

Consider `CN(Cc1ccc(Cl)s1)C(=O)NCc1nnc2n1CCC2`, for which the “Percent Effect” value is listed as 3.09%.

For `C1CCC(c2nc3c(c(N4CC(N5CCOCC5)C4)n2)CCNCC3)C1`, the “Percent Effect” value was -4.65%.

On to `CNS(=O)(=O)CC(=O)N(Cc1ccsc1)c1ccccc1`, for which the “Percent Effect” value is 7.339%.

`Cc1nc2[nH]cnc(NCCN3CCOCC3)c-2n1`: the “Percent Effect” value came out at 110.5%.

With `CC(C)Oc1ncc(C(=O)N2CCC(N(C)C)CC2)cc1Cl`, the “Percent Effect” value is on record as -24.51%.

In the case of `CCS(=O)(=O)N(C)C(=O)c1cc(C)n(-c2cccc(OC)c2)c1C`, the “Percent Effect” value is listed as -13.82%.

For the compound `CN1CCN(c2cnn(Cc3ccc(S(C)(=O)=O)cc3)c(=O)c2)CC1`, the “Percent Effect” value was 4.016%.

On to `Cn1cnnc1C1CCCN(C(=O)Cc2ccc3c(c2)OCCO3)C1` (stereo not drawn), for which the “Percent Effect” value turned out to be 17.9%.

As to `Cn1cc(CN2CCOC(c3cccc(-c4cccc(F)c4)n3)C2)cn1` (stereo not drawn), the “Percent Effect” value worked out at 143.3%.

On to `O=C1CC(c2ccccc2F)c2c(n3ccsc3nc2=O)N1` (stereo not drawn), for which the “Percent Effect” value is 13.25%.

For the compound `COc1ccccc1C(=O)Nc1ccc(OC2CCN(C)CC2)cc1`, the “Percent Effect” value is reported as -27.65%.

In the case of `CCS(=O)(=O)N1CCC2(CC1)c1ncc(-c3cccnc3)n1CCN2C`, the “Percent Effect” value was 107%.

For the compound `CS(=O)(=O)CCC(=O)Nc1cnn(-c2ccccc2Cl)c1`, the “Percent Effect” value is 3.918%.

Turning to `CC(C)Sc1ccc(C(C)Nc2nc3c(cnn3C)c(=O)[nH]2)cc1` (stereo not drawn), the “Percent Effect” value was -4.166%.
